Assay outcomes as filed in PubChem BioAssay.
The list is not random: actives were taken first. Their share in the collection is about 12%.
PLK1 PBD block = qHTS for Inhibitors of PLK1-PDB (polo-like kinase 1 - polo-box domain): Primary Screen; Serine/threonine-protein kinase PLK1 (Homo sapiens), P53350; Plk1 PBD binding of FITC phosphopeptide, fluorescence polarization; Potency, µM, hits mostly inhibitors; 360,000 compounds, 2.8% hits; further: series mostly up to about 57 µM; nearly all actives have a fitted effect of over 65% in size
G9a inh = qHTS Assay for Inhibitors of Histone Lysine Methyltransferase G9a. Histone-lysine N-methyltransferase EHMT2 (Homo sapiens), Q96KQ7. G9a H3K9 monomethylation, AlphaScreen, 2 h. Potency, µM (titrated, usually from 102 µM), most hits filed as inhibitors. 350,000 compounds, 8.8% hits. AID 504332, 2011; further: nearly all actives have a fitted effect of over 75% in size
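Signal arises when biotinylated H3K9 peptide, once monomethylated, bridges streptavidin donor and antibody-captured acceptor beads. Enzyme at 20 nM was preincubated 15 min with test compounds; peptide 500 nM and SAM 20 uM then reacted for 2 h.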
HP1b chromo inh = HTS for Inhibitors of HP1-beta Chromodomain Interactions with Methylated Histone Tails; Potency, µM (top dose mostly 114 µM), actives largely listed as inhibitors; 390,000 compounds, 0.56% hits; Chromobox protein homolog 1 (Homo sapiens), P83916; AlphaScreen HP1-beta / biotin-H3K9me3 peptide binding; further: nearly all actives have a fitted effect of over 70% in size
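HP1-beta protein (50 nM final) preincubated 30 min at room temperature with biotinylated H3(1-18)K9me3 peptide (50 nM) in PBS pH 7.4, 0.01% Tween-20, then compound added for 30 min. AlphaScreen streptavidin donor/nickel chelate acceptor beads (10 ug/mL final), 30 min dark, luminescence read.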
PI5P4K alpha inh = qHTS for Inhibitors of phosphatidylinositol 5-phosphate 4-kinase (PI5P4K). PI5P4Kalpha enzyme, ADP-Glo luminescence, 60 min; active compounds read low. max response, %. 330,000 compounds, 1.2% hits; active means max response of -50% or lower; inconclusive means between -30% and -50%; inactive means -30% or higher; further: value at the top dose of about 77 µM
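ADP-Glo luminescence end-point after a 60 min room-temperature kinase reaction. PI5P4Kalpha and substrate in HEPES pH 7.4 buffer with EGTA, 0.1% CHAPS and 5% DMSO; ATP at 5 microM final.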
JMJD2A Tudor = qHTS Assay for Inhibitors of JMJD2A-Tudor Domain | AlphaScreen JMJD2A-Tudor / H3K4me3 peptide binding | 390,000 compounds, 4.4% hits | Lysine-specific demethylase 4A (Homo sapiens), O75164 | Potency, µM (doses to about 114 µM), hits mostly inhibitors; further: nearly all actives have a fitted effect of over 50% in size
Target sequence (O75164 whole entry, looked up, the tested form may be a part): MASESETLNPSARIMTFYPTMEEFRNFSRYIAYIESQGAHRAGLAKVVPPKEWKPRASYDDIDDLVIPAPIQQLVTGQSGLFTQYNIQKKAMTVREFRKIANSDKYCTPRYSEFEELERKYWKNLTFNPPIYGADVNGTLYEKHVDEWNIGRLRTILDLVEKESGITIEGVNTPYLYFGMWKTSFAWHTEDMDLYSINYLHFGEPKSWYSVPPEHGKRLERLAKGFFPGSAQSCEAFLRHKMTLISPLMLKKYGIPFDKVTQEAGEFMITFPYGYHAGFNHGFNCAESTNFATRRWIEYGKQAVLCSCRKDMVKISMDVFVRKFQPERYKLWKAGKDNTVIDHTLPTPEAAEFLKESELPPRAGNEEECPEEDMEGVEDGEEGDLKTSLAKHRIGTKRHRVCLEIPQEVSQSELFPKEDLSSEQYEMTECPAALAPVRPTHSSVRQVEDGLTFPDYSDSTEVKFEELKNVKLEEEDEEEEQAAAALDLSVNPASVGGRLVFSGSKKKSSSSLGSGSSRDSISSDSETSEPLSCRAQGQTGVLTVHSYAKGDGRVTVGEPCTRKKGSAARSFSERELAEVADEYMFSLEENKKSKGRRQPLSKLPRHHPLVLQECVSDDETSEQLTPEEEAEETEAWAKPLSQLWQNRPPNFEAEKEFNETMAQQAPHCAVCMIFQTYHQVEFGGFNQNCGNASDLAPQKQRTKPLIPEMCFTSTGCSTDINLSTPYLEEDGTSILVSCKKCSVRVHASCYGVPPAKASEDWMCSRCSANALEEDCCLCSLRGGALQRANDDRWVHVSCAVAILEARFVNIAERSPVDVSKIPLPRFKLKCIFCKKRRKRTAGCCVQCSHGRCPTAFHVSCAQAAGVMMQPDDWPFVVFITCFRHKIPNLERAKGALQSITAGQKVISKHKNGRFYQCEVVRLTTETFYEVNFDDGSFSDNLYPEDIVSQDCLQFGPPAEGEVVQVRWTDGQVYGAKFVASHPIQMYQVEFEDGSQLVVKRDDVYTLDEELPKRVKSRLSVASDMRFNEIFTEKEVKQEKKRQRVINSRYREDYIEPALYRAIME
BAZ2B inh = qHTS Assay for Inhibitors of BAZ2B; AlphaScreen BAZ2B-H3K14Ac peptide displacement; 360,000 compounds, 4.4% hits; Bromodomain adjacent to zinc finger domain protein 2B (Homo sapiens), Q9UIF8; Potency, µM (highest dose often 114 µM), actives largely listed as inhibitors; further: nearly all actives have a fitted effect of over 60% in size
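Protein-peptide AlphaScreen: BAZ2B 50 nM, b-H3K14Ac 50 nM, 1x PBS pH 7.4 + 0.01% Tween-20. Preincubation 30 min RT; cpd 30 min RT (top 110 uM); beads 20 min RT, light-protected.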
Numbers stand for hits; [ ] = another dose, or the depositor's remark. Unless noted, the call rests on the fitted dose curve; in most records, active means well fitted curve in the direction sought with a large enough effect; inconclusive means small, poorly fitted or top-dose-only effect, or another doubt; inactive means no such curve, though single readings can be large; an effect the other way counts as inactive or inconclusive.

`CC1=C(C(=O)OCc2ccccc2)C(c2ccccc2OS(=O)(=O)c2ccc([N+](=O)[O-])cc2)NC(=O)N1CCCC(=O)O` (centres undefined) gave PLK1 PBD block inactive, HP1b chromo inh inactive, PI5P4K alpha inh -64.4 and JMJD2A Tudor inconclusive.
Screening CN(CCOc1ccccc1)C(=O)C1CCC(=O)N(CCCN2CCCC2=O)C1 (centres undefined) returned PLK1 PBD block inactive, G9a inh inactive, HP1b chromo inh inactive, PI5P4K alpha inh inactive, JMJD2A Tudor inactive and BAZ2B inh inactive.
`COc1ccc(C2C(C#N)=C(N)OC(C(C)(C)C)=C2C#N)cc1OC` (centres undefined) gave PLK1 PBD block inactive, G9a inh inactive, HP1b chromo inh inactive, PI5P4K alpha inh inactive, JMJD2A Tudor inactive and BAZ2B inh inactive.
Screening CCc1ccc(CCN2C(=O)c3ccccc3C2=O)nc1 returned PLK1 PBD block inactive, HP1b chromo inh inactive, PI5P4K alpha inh inactive, JMJD2A Tudor inactive and BAZ2B inh inactive.
`CCOc1ccc2oc(=O)cc(CN3CCN(Cc4ccc(F)cc4)CC3)c2c1` gave G9a inh inactive, HP1b chromo inh inactive, JMJD2A Tudor inactive and BAZ2B inh inactive.
For O=C(Nc1ncccc1O)c1ccc2c(c1)OCCO2 the results were PLK1 PBD block inactive, G9a inh 50.1µM, HP1b chromo inh inactive, PI5P4K alpha inh inactive, JMJD2A Tudor 25.1µM and BAZ2B inh 79.4µM.
Screening CCOc1ccc(NC(=S)N2c3ccccc3CC2C)cc1 (centres undefined) returned PLK1 PBD block inactive, G9a inh inactive, HP1b chromo inh inactive, PI5P4K alpha inh inactive, JMJD2A Tudor inactive and BAZ2B inh inactive.
`CCOc1ccc(NC(=S)C(C#N)=C2N(C)c3ccccc3N2C)cc1` gave PLK1 PBD block inactive, G9a inh 31.6µM, HP1b chromo inh inactive, PI5P4K alpha inh inactive, JMJD2A Tudor inactive and BAZ2B inh inactive.
`CCOC(=O)/C(C#N)=C\c1ccc(OC)c(OC)c1` gave PLK1 PBD block inactive, G9a inh inconclusive, HP1b chromo inh inactive, PI5P4K alpha inh inactive, JMJD2A Tudor inactive and BAZ2B inh inactive.
`CN(C)C(=O)n1nnnc1Cc1ccc(-c2ccccc2)cc1` gave G9a inh inactive.
Screening CCn1cc(/C=C(\NC(=O)c2ccccc2OC)C(=O)N2CCOCC2)c2ccccc21 returned PLK1 PBD block inactive and PI5P4K alpha inh inactive.
`CCCCc1n[nH]c(=S)n1Cc1ccccc1` gave PLK1 PBD block inactive, G9a inh inconclusive, HP1b chromo inh inactive, PI5P4K alpha inh inactive, JMJD2A Tudor 4µM and BAZ2B inh inactive.
For CC1=C(C(=O)NC2CC(C)(C)Cc3c2cnn3-c2cccc(F)c2)OCCO1 (centres undefined) the results were PLK1 PBD block inactive, HP1b chromo inh inactive, PI5P4K alpha inh inactive, JMJD2A Tudor inactive and BAZ2B inh inactive.
`COCCNC(=O)c1onc(CSc2ccccc2)c1C(=O)NCCOC` gave PLK1 PBD block inactive, G9a inh inactive[2.33 µM], HP1b chromo inh inactive, PI5P4K alpha inh inactive, JMJD2A Tudor inactive and BAZ2B inh inactive.
`COC(=O)C1=C(C)N(C)C(=O)NC1c1cc2c(cc1Br)OCO2` (centres undefined) gave PLK1 PBD block inactive, HP1b chromo inh inactive, PI5P4K alpha inh inactive, JMJD2A Tudor inactive and BAZ2B inh inactive.
CCOC(=O)c1c(NC(=O)C2C3C=CC(C3)C2C(=O)O)sc2c1CC(C)(C)OC2 (centres undefined) was read as PLK1 PBD block 21µM, HP1b chromo inh inactive, PI5P4K alpha inh inactive, JMJD2A Tudor inconclusive and BAZ2B inh inactive.
`Cc1ccc(C)c(Cn2c(-c3cccs3)nc3ccccc32)c1` gave G9a inh inactive, HP1b chromo inh inactive, JMJD2A Tudor inactive and BAZ2B inh inactive.
For CCOC(=O)c1c(NC(=O)CSc2nnc(-c3ccncc3)n2Cc2ccco2)sc(C)c1C the results were PLK1 PBD block inactive, G9a inh 50µM, HP1b chromo inh inactive, JMJD2A Tudor inconclusive and BAZ2B inh inconclusive.
Screening O=C(N/N=C/c1ccc([N+](=O)[O-])o1)C1CC1 returned PLK1 PBD block inactive, G9a inh inconclusive, HP1b chromo inh inactive, PI5P4K alpha inh inactive, JMJD2A Tudor inconclusive and BAZ2B inh 50.1µM.
Screening O=C(NC(=S)N1CCOCC1)c1ccc([N+](=O)[O-])cc1 returned PLK1 PBD block inactive, G9a inh 8.9µM, HP1b chromo inh inactive, PI5P4K alpha inh inactive, JMJD2A Tudor inactive and BAZ2B inh inconclusive.
`Cc1nn(CC(=O)N(C)C2CCS(=O)(=O)C2)c(C)c1S(=O)(=O)N(C)C` (centres undefined) gave PLK1 PBD block inactive, G9a inh inactive[12.7 µM], HP1b chromo inh inactive, PI5P4K alpha inh inactive, JMJD2A Tudor inactive and BAZ2B inh inactive.
`NC(CS)C(=O)O` (centres undefined) gave G9a inh 16µM.
Screening Cc1ccccc1N=Nc1c(O)n(C)c2ccccc12 returned PLK1 PBD block inconclusive, G9a inh 7.9µM, HP1b chromo inh inactive, PI5P4K alpha inh inactive, JMJD2A Tudor inactive and BAZ2B inh inactive.
Screening O=C1c2ccccc2C(=O)c2c(NCc3cccnc3)cccc21 returned PLK1 PBD block inactive, G9a inh inconclusive, HP1b chromo inh inconclusive, PI5P4K alpha inh inactive, JMJD2A Tudor inconclusive and BAZ2B inh inactive.
Screening COc1ccccc1NS(=O)(=O)c1cc(NC(=O)c2ccc(NC(C)=O)cc2)ccc1N1CCOCC1 returned PLK1 PBD block 27µM, HP1b chromo inh inconclusive, PI5P4K alpha inh inactive and JMJD2A Tudor inconclusive.
For CCCCN(C)c1nc(-c2ccco2)c2c(c1C#N)CC(C)(C)OC2 the results were PLK1 PBD block 30µM, G9a inh 45µM, HP1b chromo inh inactive, PI5P4K alpha inh inconclusive, JMJD2A Tudor 89µM and BAZ2B inh inactive.
For COc1ccc(NC(=O)CSc2nnnn2C2CC3C=CC2C3)cc1 (centres undefined) the results were PLK1 PBD block inactive, G9a inh inconclusive, HP1b chromo inh inactive, PI5P4K alpha inh inactive, JMJD2A Tudor inactive and BAZ2B inh inactive.
`CCCCOc1ccc(NC(=O)C(=O)NCCCn2ccnc2)cc1` gave PLK1 PBD block inactive, G9a inh inactive, HP1b chromo inh inactive, PI5P4K alpha inh inactive, JMJD2A Tudor inactive and BAZ2B inh inactive.
Screening O=C(C=Cc1ccc2c(c1)OCO2)c1ccccc1 returned PLK1 PBD block inactive, HP1b chromo inh inactive, PI5P4K alpha inh inactive and JMJD2A Tudor inactive.
